# Assay results: article PMC5540273 (PLoS ONE, 2017)
# “And” between values parts separate entries of the source, which are not always exact repeats. Equal entries are not always repeated. Where two headings read alike, the source gives them in different places.
# Key:
# VRK2 = settings: concentration: 1 μM, replicates: in singlicate; n = 1
# WEE1 = settings: n = 1
# WEE2 = settings: n = 1
# WNK1 = settings: n = 1
# WNK2 = settings: n = 1
# WNK3 = settings: n = 1
# WNK4 = settings: n = 1
# YANK1 = test system: T1, YANK1; settings: n = 1
# T1 construct: gene STK32A
# YANK2 = test system: T2, YANK2; settings: n = 1
# T2 construct: gene STK32B
# YANK3 = test system: T3, YANK3; settings: n = 1
# T3 construct: gene STK32C
# YES = test system: T4, YES; settings: n = 1
# T4 construct: gene YES1
# YSK1 = test system: T5, YSK1; settings: n = 1
# T5 construct: gene STK25
# YSK4 = test system: T6, YSK4; settings: n = 1
# T6 construct: gene MAP3K19
# ZAK = settings: n = 1
# ZAP70 = settings: n = 1
# p38-alpha = test system: T7, p38-alpha; settings: concentration: 1 μM, replicates: in singlicate; n = 1
# T7 construct: gene MAPK14
# p38-beta = test system: T8, p38-beta; settings: concentration: 1 μM, replicates: in singlicate; n = 1
# T8 construct: gene MAPK11
# p38-delta = settings: n = 1
# p38-gamma = test system: T9, p38-gamma; settings: n = 1
# T9 construct: gene MAPK12
# [1] = concentration: 1 μM, replicates: in singlicate
# [2] = concentration: 1 μM,replicates: in singlicate, 1 µM
# 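Note: KINOMEscan kinase panel screen.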
smiles,measurement,setting,value
Cn1ccc2ncnc(Oc3ccc(NC(=O)Nc4ccccc4)cc3)c21,%Inh,VRK2,0%
same,%Inh,WEE1; [1],0%
same,%Inh,WEE2; [1],0%
same,%Inh,WNK1; [1],0%
same,%Inh,WNK2; [1],0%
same,%Inh,WNK3; [1],0%
same,%Inh,WNK4; [1],1%
same,%Inh,YANK1; [1],17%
same,%Inh,YANK2; [1],0%
same,%Inh,YANK3; [1],0%
same,%Inh,YES; [1],0%
same,%Inh,YSK1; [1],0%
same,%Inh,YSK4; [1],93.1%
same,%Inh,ZAK; [1],0%
same,%Inh,ZAP70; [1],0%
same,%Inh,p38-alpha,0%
same,%Inh,p38-beta,0%
same,%Inh,p38-delta; [1],6%
same,%Inh,p38-gamma; [1],0%
CS(=O)(=O)c1ccc(-c2c(-c3ncn[nH]3)sc(N3CCOCC3)c2C#N)cc1,%Inh,VRK2,0%
same,%Inh,WEE1; [1],0%
same,%Inh,WEE2; [1],10%
same,%Inh,WNK1; [1],0%
same,%Inh,WNK2; [1],11%
same,%Inh,WNK3; [1],0%
same,%Inh,WNK4; [1],0%
same,%Inh,YANK1; [1],27%
same,%Inh,YANK2; [1],0%
same,%Inh,YANK3; [1],16%
same,%Inh,YES; [1],13%
same,%Inh,YSK1; [1],0%
same,%Inh,YSK4; [1],18%
same,%Inh,ZAK; [1],0%
same,%Inh,ZAP70; [1],0%
same,%Inh,p38-alpha,6%
same,%Inh,p38-beta,11%
same,%Inh,p38-delta; [1],34%
same,%Inh,p38-gamma; [1],33%
Cc1ccc(-c2cc(-c3c[nH]nc3-c3ccccn3)ccn2)cc1 [GW684088],%Inh,VRK2,45%
same,%Inh,WEE1; [1],1%
same,%Inh,WEE2; [1],0%
same,%Inh,WNK1; [1],6%
same,%Inh,WNK2; [1],19%
same,%Inh,WNK3; [1],53%
same,%Inh,WNK4; [1],89%
same,%Inh,YANK1; [1],0%
same,%Inh,YANK2; [1],0%
same,%Inh,YANK3; [1],0%
same,%Inh,YES; [1],17%
same,%Inh,YSK1; [1],10%
same,%Inh,YSK4; [1],2%
same,%Inh,ZAK; [1],0%
same,%Inh,ZAP70; [1],10%
same,%Inh,p38-alpha,56%
same,%Inh,p38-beta,0%
same,%Inh,p38-delta; [1],25%
same,%Inh,p38-gamma; [1],11%
CC(C)(C)c1ccc(C(=O)Nc2cn3cc(-c4cccnc4)ccc3n2)cc1,%Inh,VRK2,0%
same,%Inh,WEE1; [1],0%
same,%Inh,WEE2; [1],0%
same,%Inh,WNK1; [1],0%
same,%Inh,WNK2; [1],36%
same,%Inh,WNK3; [1],0%
same,%Inh,WNK4; [1],26%
same,%Inh,YANK1; [1],3%
same,%Inh,YANK2; [1],0%
same,%Inh,YANK3; [1],20%
same,%Inh,YES; [1],10%
same,%Inh,YSK1; [1],1%
same,%Inh,YSK4; [1],66%
same,%Inh,ZAK; [1],19%
same,%Inh,ZAP70; [1],0%
same,%Inh,p38-alpha,1%
same,%Inh,p38-beta,30%
same,%Inh,p38-delta; [1],46%
same,%Inh,p38-gamma; [1],21%
Cc1nnc(-c2ccc3occ(-c4ccc(S(C)=O)cc4)c3c2)[nH]1 (stereo not shown),%Inh,VRK2,0%
same,%Inh,WEE1; [1],0%
same,%Inh,WEE2; [1],32%
same,%Inh,WNK1; [1],0%
same,%Inh,WNK2; [1],19%
same,%Inh,WNK3; [1],0%
same,%Inh,WNK4; [1],0%
same,%Inh,YANK1; [1],0%
same,%Inh,YANK2; [1],0%
same,%Inh,YANK3; [1],0%
same,%Inh,YES; [1],0%
same,%Inh,YSK1; [1],0%
same,%Inh,YSK4; [1],44%
same,%Inh,ZAK; [1],8%
same,%Inh,ZAP70; [1],0%
same,%Inh,p38-alpha,13%
same,%Inh,p38-beta,0%
same,%Inh,p38-delta; [1],3%
same,%Inh,p38-gamma; [1],9%
Cc1ccc(C(=O)Nc2ccc(Nc3ccnc4cc(-c5ccccn5)ccc34)cc2O)cc1.Cl [GW440146],%Inh,VRK2,0%
same,%Inh,WEE1; [1],39%
same,%Inh,WEE2; [1],0%
same,%Inh,WNK1; [1],10%
same,%Inh,WNK2; [1],8%
same,%Inh,WNK3; [1],36%
same,%Inh,WNK4; [1],39%
same,%Inh,YANK1; [1],0%
same,%Inh,YANK2; [1],14%
same,%Inh,YANK3; [1],30%
same,%Inh,YES; [1],42%
same,%Inh,YSK1; [1],0%
same,%Inh,YSK4; [1],14%
same,%Inh,ZAK; [1],48%
same,%Inh,ZAP70; [1],9%
same,%Inh,p38-alpha,0%
same,%Inh,p38-beta,0%
same,%Inh,p38-delta; [1],42%
same,%Inh,p38-gamma; [1],11%
Fc1cc(Cl)ccc1Nc1ccnc2cc(I)ccc12 [GW551191],%Inh,VRK2,0%
same,%Inh,WEE1; [1],8%
same,%Inh,WEE2; [1],0%
same,%Inh,WNK1; [1],3%
same,%Inh,WNK2; [1],11%
same,%Inh,WNK3; [1],29%
same,%Inh,WNK4; [1],16%
same,%Inh,YANK1; [1],16%
same,%Inh,YANK2; [1],11%
same,%Inh,YANK3; [1],20%
same,%Inh,YES; [1],15%
same,%Inh,YSK1; [1],0%
same,%Inh,YSK4; [1],49%
same,%Inh,ZAK; [1],20%
same,%Inh,ZAP70; [1],0%
same,%Inh,p38-alpha,30%
same,%Inh,p38-beta,0%
same,%Inh,p38-delta; [1],41%
same,%Inh,p38-gamma; [1],1%
COc1cc(Nc2nccc(N3CCC(NC(=O)Nc4cc(C)ccc4C)C3)n2)cc(OC)c1OC (stereo not shown) [GSK1379762],%Inh,VRK2,0%
same,%Inh,WEE1; [1],32%
same,%Inh,WEE2; [1],9%
same,%Inh,WNK1; [1],1%
same,%Inh,WNK2; [1],0%
same,%Inh,WNK3; [1],8%
same,%Inh,WNK4; [1],25%
same,%Inh,YANK1; [1],8%
same,%Inh,YANK2; [1],0%
same,%Inh,YANK3; [1],10%
same,%Inh,YES; [1],10%
same,%Inh,YSK1; [1],0%
same,%Inh,YSK4; [1],27%
same,%Inh,ZAK; [1],3%
same,%Inh,ZAP70; [1],0%
same,%Inh,p38-alpha,0%
same,%Inh,p38-beta,0%
same,%Inh,p38-delta; [1],32%
same,%Inh,p38-gamma; [1],24%
CN1C(=O)C(Nc2ccc(Cl)c(C(=O)O)c2)=C(c2ccc(Cl)cc2)C1=O [SB-404290],%Inh,VRK2,0%
same,%Inh,WEE1; [1],0%
same,%Inh,WEE2; [1],21%
same,%Inh,WNK1; [1],0%
same,%Inh,WNK2; [1],0%
same,%Inh,WNK3; [1],5%
same,%Inh,WNK4; [1],16%
same,%Inh,YANK1; [1],0%
same,%Inh,YANK2; [1],0%
same,%Inh,YANK3; [1],0%
same,%Inh,YES; [1],6%
same,%Inh,YSK1; [1],0%
same,%Inh,YSK4; [1],4%
same,%Inh,ZAK; [1],0%
same,%Inh,ZAP70; [1],1%
same,%Inh,p38-alpha,5%
same,%Inh,p38-beta,2%
same,%Inh,p38-delta; [1],0%
same,%Inh,p38-gamma; [1],27%
Cc1csc(-c2nc(Nc3ccncc3)c3ccccc3n2)n1 [GW869640],%Inh,VRK2,20%
same,%Inh,WEE1; [1],1%
same,%Inh,WEE2; [1],12%
same,%Inh,WNK1; [1],37%
same,%Inh,WNK2; [1],0%
same,%Inh,WNK3; [1],33%
same,%Inh,WNK4; [1],13%
same,%Inh,YANK1; [1],2%
same,%Inh,YANK2; [1],3%
same,%Inh,YANK3; [1],43%
same,%Inh,YES; [1],0%
same,%Inh,YSK1; [1],0%
same,%Inh,YSK4; [1],38%
same,%Inh,ZAK; [1],17%
same,%Inh,ZAP70; [1],18%
same,%Inh,p38-alpha,14%
same,%Inh,p38-beta,12%
same,%Inh,p38-delta; [1],0%
same,%Inh,p38-gamma; [1],39%
CSc1nn2c(=O)cc(N3CCOCC3)nc2n1Cc1cccc(C(F)(F)F)c1C [GSK2363608],%Inh,VRK2,0%
same,%Inh,WEE1; [2],15% and 11%
same,%Inh,WEE2; [2],9% and 10%
same,%Inh,WNK1; [2],13% and 7%
same,%Inh,WNK2; [2],14% and 22%
same,%Inh,WNK3; [2],24% and 10%
same,%Inh,WNK4; [2],1% and 4%
same,%Inh,YANK1; [2],0% and 3%
same,%Inh,YANK2; [2],8% and 0%
same,%Inh,YANK3; [2],0% and 68%
same,%Inh,YES; [2],19% and 22%
same,%Inh,YSK1; [2],1% and 0%
same,%Inh,YSK4; [2],40% and 30%
same,%Inh,ZAK; [2],10% and 0%
same,%Inh,ZAP70; [2],32% and 0%
same,%Inh,p38-alpha,0%
same,%Inh,p38-beta,0%
same,%Inh,p38-delta; [2],55% and 34%
same,%Inh,p38-gamma; [2],7% and 0%
CCn1c(-c2cccnc2O)nc2cnccc21 [SB-736715],%Inh,VRK2,77%
same,%Inh,WEE1; [1],0%
same,%Inh,WEE2; [1],84%
same,%Inh,WNK1; [1],0%
same,%Inh,WNK2; [1],24%
same,%Inh,WNK3; [1],0%
same,%Inh,WNK4; [1],0%
same,%Inh,YANK1; [1],0%
same,%Inh,YANK2; [1],0%
same,%Inh,YANK3; [1],0%
same,%Inh,YES; [1],0%
same,%Inh,YSK1; [1],0%
same,%Inh,YSK4; [1],0%
same,%Inh,ZAK; [1],0%
same,%Inh,ZAP70; [1],0%
same,%Inh,p38-alpha,0%
same,%Inh,p38-beta,0%
same,%Inh,p38-delta; [1],8%
same,%Inh,p38-gamma; [1],0%
Cn1cncc1-c1ccc2ncnc(Nc3ccc(OCc4ccccc4)cc3)c2c1 [GW320571],%Inh,VRK2,0%
same,%Inh,WEE1; [1],16%
same,%Inh,WEE2; [1],14%
same,%Inh,WNK1; [1],1%
same,%Inh,WNK2; [1],15%
same,%Inh,WNK3; [1],3%
same,%Inh,WNK4; [1],0%
same,%Inh,YANK1; [1],94.2%
same,%Inh,YANK2; [1],16%
same,%Inh,YANK3; [1],7%
same,%Inh,YES; [1],26%
same,%Inh,YSK1; [1],0%
same,%Inh,YSK4; [1],1%
same,%Inh,ZAK; [1],17%
same,%Inh,ZAP70; [1],0%
same,%Inh,p38-alpha,0%
same,%Inh,p38-beta,2%
same,%Inh,p38-delta; [1],21%
same,%Inh,p38-gamma; [1],0%
